Sfp PPTase inh: qHTS Assay for Inhibitors of Bacillus subtilis Sfp phosphopantetheinyl transferase (PPTase); Potency, µM, hits mostly inhibitors; AID 1490, 2009; Biochemical Sfp PPTase activity, qHTS; actives 3.5% (n = 310,000);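 also: the enzyme is Sfp with the accession as filed and its product quenches rhodamine fluorescence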
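Buffer: 50 mM Hepes-Na pH 7.6, 10 mM MgCl2, 0.01% Nonidet P-40, 0.01% BSA. Enzyme 15 nM, pre-exposed to compound 15 min; substrates then added and fluorescence change tracked over 30 min.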
ALOX12 inh: Primary qHTS assay for inhibitors of human arachidonate 12S-lipoxygenase (ALOX12): Round 2 | purified 12hLO, xylenol orange hydroperoxide absorbance | Potency, µM (series often up to 108 µM), most hits filed as inhibitors | actives 1.1% (n = 580,000)
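Hydroperoxide product was detected by ferrous iron/xylenol orange as the 573 to 405 nm absorbance ratio. Arachidonic acid at 40 uM (final) was turned over for 30 min at room temperature by 150 nM human 12hLO, pH 7.0 Hepes buffer, after 15 min compound preincubation.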
BAZ2B inh: qHTS Assay for Inhibitors of BAZ2B; AID 504333, 2011; Potency, µM (top dose mostly 114 µM), hits mostly inhibitors; Bromodomain adjacent to zinc finger domain protein 2B (Homo sapiens), Q9UIF8; actives 4.4% (n = 360,000); AlphaScreen BAZ2B-H3K14Ac peptide displacement; also: nearly all actives have a fitted effect of over 60% in size
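In this displacement format the biotinylated H3(5-23) peptide acetylated at Lys14 serves as ligand at 50 nM, with BAZ2B at 50 nM in PBS pH 7.4 containing 0.01% Tween-20. Donor and acceptor beads are 10 ug/mL final.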
G9a block: qHTS Assay for Inhibitors of Histone Lysine Methyltransferase G9a | AID 504332, 2011 | Histone-lysine N-methyltransferase EHMT2 (Homo sapiens), Q96KQ7 | G9a H3K9 monomethylation, AlphaScreen, 2 h | Potency, µM (highest dose often 102 µM), usual class: inhibitors | actives 8.8% (n = 350,000); also: nearly all actives have a fitted effect of over 75% in size
Target sequence (Q96KQ7 913-1193 limits assumed): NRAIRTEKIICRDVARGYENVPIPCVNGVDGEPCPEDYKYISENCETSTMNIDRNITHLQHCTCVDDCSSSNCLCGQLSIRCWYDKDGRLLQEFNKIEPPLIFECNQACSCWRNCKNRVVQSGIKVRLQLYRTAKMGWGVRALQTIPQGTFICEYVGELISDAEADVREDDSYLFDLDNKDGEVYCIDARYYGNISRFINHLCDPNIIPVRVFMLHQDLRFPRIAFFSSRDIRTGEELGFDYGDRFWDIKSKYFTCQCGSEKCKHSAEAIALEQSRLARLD
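Readings reflect AlphaScreen signal from monomethyl-H3K9 antibody detection. HMT at 20 nM; substrate b-H3K9 500 nM; cofactor SAM 20 uM; 2 h RT reaction; compounds tested as titrations in qHTS with 15 min preincubation.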
HP1b binding inh: HTS for Inhibitors of HP1-beta Chromodomain Interactions with Methylated Histone Tails | Chromobox protein homolog 1 (Homo sapiens), P83916 | AlphaScreen HP1-beta / biotin-H3K9me3 peptide binding | Potency, µM (titrated, usually from 114 µM), usual class: inhibitors | actives 0.56% (n = 390,000) | AID 540317, 2011; also: nearly all actives have a fitted effect of over 70% in size
Target sequence (P83916 whole entry, looked up): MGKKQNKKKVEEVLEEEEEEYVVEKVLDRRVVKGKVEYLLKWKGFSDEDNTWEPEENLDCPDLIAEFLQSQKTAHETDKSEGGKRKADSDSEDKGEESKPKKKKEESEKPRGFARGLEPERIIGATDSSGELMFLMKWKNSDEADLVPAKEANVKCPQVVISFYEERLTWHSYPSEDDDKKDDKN
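HP1-beta protein (50 nM final) preincubated 30 min at room temperature with biotinylated H3(1-18)K9me3 peptide (50 nM) in PBS pH 7.4, 0.01% Tween-20, then compound added for 30 min. AlphaScreen streptavidin donor/nickel chelate acceptor beads (10 ug/mL final), 30 min dark, luminescence read.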
JMJD2A Tudor: qHTS Assay for Inhibitors of JMJD2A-Tudor Domain; Lysine-specific demethylase 4A (Homo sapiens), O75164; actives 4.4% (n = 390,000); AlphaScreen JMJD2A-Tudor / H3K4me3 peptide binding; Potency, µM (doses to about 114 µM), most hits filed as inhibitors; also: nearly all actives have a fitted effect of over 50% in size
Numbers stand for hits; 0 = inactive; ? = inconclusive; - = no result given; [ ] = remark or other dose. A selection: hits, their analogues and other compounds. The true share with any hit is near 8.7%. Calls follow the shape of the dose curve; as a rule, active = well fitted curve in the direction sought with a large enough effect; inconclusive = small, poorly fitted or top-dose-only effect, or another doubt; inactive = no such curve, though single readings can be large; an effect the other way counts as inactive or inconclusive.

SMILES	Sfp PPTase inh	ALOX12 inh	BAZ2B inh	G9a block	HP1b binding inh	JMJD2A Tudor
O=C(Nc1cccc(C(F)(F)F)c1)C1=C(c2ccccc2)S(=O)(=O)CCO1	-	0	-	-	-	-
CC(NC(=O)c1ccc[n+]([O-])c1)c1cccc(C(F)(F)F)c1 (stereo unspecified)	-	0	-	-	-	-
O=C(Cn1ncc2ccccc2c1=O)Nc1ncc(Cc2ccc(C(F)(F)F)cc2)s1	-	0	-	-	-	-
COc1ccc(C(=O)N2CCC(Cc3noc(C4CCOCC4)n3)C2)cc1F (stereo unspecified)	-	0	-	-	-	-
COc1ccc(-c2csc(=Nc3ccccc3)n2CCO)cc1F	-	?	50µM	16µM	?	40µM
Cc1cc(NC(=O)CSc2nc3cc(C(=O)NCCCOC(C)C)ccc3c(=O)n2Cc2ccco2)no1	56µM	0	0	0	0	0
Cc1ccccc1C(=O)N1CCC(c2nn(-c3ccc(Cl)cc3)c(=O)[nH]2)CC1	-	45µM	-	-	-	-
COc1ccc2c(c1)OC[C@H]1[C@H]2N2C(=O)CN(Cc3ccco3)C(=O)[C@@]2(C)[C@H]1c1ccccc1	-	7.1µM	0	0[0.501 µM]	0	0
COc1cc2c(cc1OC)CN(Cc1cc(=O)n3cc(C)ccc3n1)CC2	0	0	0	35.5µM	0	0
S=C(NCCc1c[nH]c2ccccc12)Nc1ccc(Br)cc1	-	32µM	-	-	-	-
CCC1c2ccsc2CCN1C(=O)/C=C/c1ccc(C)cc1 (stereo unspecified)	-	0	-	-	-	-
COc1ccccc1CN(Cc1ccccc1OC)[C@H]1C[C@@H](Cc2cc(CN3CCOCC3)on2)C1(C)C	-	0	-	-	-	-
COc1cc(C(=O)NC(c2ccccc2)c2ccccc2)cc(OC)c1C	0	-	?	50µM	0	0
O=[N+]([O-])c1cccc(-n2cccc2/C=N/Nc2nc(N3CCCCC3)nc(N3CCCCC3)n2)c1	0	0	-	31.6µM	?	?
CSc1ccc(/C=N/n2c(COc3ccccc3)n[nH]c2=S)cc1	0	0	?	22.4µM	?	?
CCCc1cc(C(=O)Nc2sc(C)c(C)c2C(=O)OCC)no1	15.8µM	?	0	10µM	0	0
O=C(O)c1cc(F)ccc1-c1ccccc1	-	0	-	-	-	-
Fc1ccccc1N1CCN(C(c2ccncc2)c2nnnn2C2CCCC2)CC1 (stereo unspecified)	0	0	0	32µM	0	0
CCOC(=O)c1cnc2c(C)cc(C)cc2c1Nc1ccc(OCc2ccccc2)cc1	-	?	0	0	0	0
Cc1ccc(NC2Sc3ccccc3NC2=O)cc1 (stereo unspecified)	8.9µM	7.1µM	0	1.8µM	45µM	50µM
Cc1ccc(Nc2nc(N)nc(CSc3nncn3C)n2)cc1	0	0	0	0	0	0
COc1ccccc1CNc1nc2ccccc2nc1C(=O)OC(C)C	-	0	-	-	-	-
Nc1c2c(nc3ccc(Br)cc13)N(c1ccccc1)CC2	17.8µM	?	39.8µM	?	50.1µM	10µM
O=C(Nc1ccc(-c2nc3ccccc3o2)cc1)c1cccc(F)c1	-	0	-	-	-	-
Cc1ccc(-c2csc3nc(CSc4nnc(-c5ccc(Cl)cc5)n4C)[nH]c(=O)c23)cc1	0	0	0	22.4µM	0	0
SMILES	Sfp PPTase inh	ALOX12 inh	BAZ2B inh	G9a block	HP1b binding inh	JMJD2A Tudor
Cc1cccc(NC(=S)NCC2CCCO2)c1 (stereo unspecified)	0	0	0	50µM	0	0[11.4 µM]
Cc1ccc(S(=O)(=O)N(C)C)cc1NC(=O)c1cc(-c2ccco2)nc2ccccc12	0	-	?	40µM	0	?
CCCC1=[N+](CC(=O)c2ccccc2)CCn2cccc21	0	0	0	0	0	0
O=C(O)c1ccc([N+](=O)[O-])c2c1C(=O)c1ccccc1C2=O	-	?	-	-	0	0
CC(C)C1Nc2c(O)cc(Cl)c([N+](=O)[O-])c2C2C=CCC21 (stereo unspecified)	0	?	25.1µM	25.1µM	?	39.8µM
Nc1nc2sc3c(c2cc1C(=O)N1CCOCC1)CCCC3	0	?	0	?	0	14µM
O=C(CSc1nc(-c2ccco2)nc2cc(=O)[nH]n12)Nc1ccc(F)cc1	-	0	0	0	0	0
CCOC(=O)C(NC(=O)/C=C/c1cccs1)C(=O)OCC	-	0	-	-	-	-
O=C(Nc1ccccc1)N1CCC(c2nn(-c3ccc(Cl)cc3)c(=O)[nH]2)CC1	-	32µM	-	-	-	-
COc1ccc(NC(=O)/C=C/c2ccc(C)o2)cc1S(=O)(=O)N1CCOCC1	50µM	0	?	6.3µM	0	0
COc1ccc(CSc2nnc3[nH]c(=O)cc(N)n23)cc1	?	0	0	35.5µM	0	0[11.4 µM]
CCCc1cc(=O)oc2c(CNc3ccc(OCC)cc3)c(O)ccc12	0	?	?	40µM	0	?
CSc1ccc(C(=S)N2CCN(C(c3ccccc3)c3ccccc3)CC2)cc1	35.5µM	0	0	10µM	0	0
Cc1ccc(C(=O)NCCc2nc3ccccc3[nH]2)cc1[N+](=O)[O-]	0	0	0	0	0	0
CC(C)=CC(=O)NCCC[C@H](NC(=O)[C@@H]1[C@@H](NC(=O)Nc2ccc(F)cc2F)CCN1C(=O)C=C(C)C)C(N)=O	-	0	-	-	-	-
